Reference: PubChem BioAssay (EPA / NIEHS)
Several values for one entry are separate records, joined by “and”; a condition that tells them apart may be missing. Equal values may be shown once. Where a structure was tested more than once in an assay, its records may differ in their call. Activity calls are given as the source filed them. How the source made its calls: active means hit-call score of the fitted dose curve at least 0.9, where 1 is the maximum; inactive means score below 0.9.

Key:
[1] = read-out: Epidermal growth factor receptor (EGFR), EGFR (gene 1956); assay: BSK_BE3C_EGFR: BioMAP Diversity Plus: BE3C Assay for Epidermal growth factor receptor (EGFR) Biomarker Activity (AID 2284281); conditions: primary human bronchial epithelial cells
Method in brief: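 Human primary bronchial epithelial cells (BE3C system) dosed with chemicals; EGFR measured by ELISA at 24 h, fitted in the positive direction relative to DMSO. Cytotoxicity tracked in parallel cultures by SRB total-protein staining.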

[2] = read-out: KRT18 (gene 3875); assay: BSK_BE3C_Keratin818: BioMAP Diversity Plus: BE3C Assay for Keratin 818 Biomarker Activity (AID 2284282); conditions: primary human bronchial epithelial cells
Method in brief: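 BE3C: human bronchial epithelial primary cells, 24 h exposure, Keratin 8/18 ELISA; DMSO = negative control/baseline; cytotoxicity by parallel SRB stain (0.1% SRB after 10% TCA fixation, 560 nm).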

[3] = read-out: Matrix Metallopeptidase 9 (MMP9), MMP9 (gene 4318); assay: BSK_BE3C_MMP9: BioMAP Diversity Plus: BE3C Assay for Matrix Metallopeptidase 9 (MMP9) Biomarker Activity (AID 2284283); conditions: primary human bronchial epithelial cells
Method in brief: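 Human primary bronchial epithelial cells exposed 24 h to compound. MMP9 quantified by ELISA. SRB total-protein staining of parallel cultures assesses cytotoxicity. Positive-direction fit relative to DMSO.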

[4] = read-out: Plasminogen activator inhibitor-1 (PAI1), SERPINE1 (gene 5054); assay: BSK_CASM3C_PAI1: BioMAP Diversity Plus: CASM3C Assay for Plasminogen activator inhibitor-1 (PAI1) Biomarker Activity (AID 2284284); conditions: primary human coronary artery smooth muscle cells;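 further: PAI-1 protein level measured by ELISA 24 h after dosing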
[5] = read-out: Monocyte Chemoattractant Protein-1 (MCP1), CCL2 (gene 6347); assay: BSK_hDFCGF_MCP1: BioMAP Diversity Plus: hDFCGF Assay for Monocyte Chemoattractant Protein-1 (MCP1) Biomarker Activity (AID 2284285); conditions: primary human foreskin fibroblasts
Method in brief: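 Human foreskin fibroblasts (hDFCGF system) were exposed to compound and secreted MCP-1 was measured by ELISA after 24 hours. Activity was fitted relative to DMSO. Cytotoxicity was checked by SRB total-protein staining in parallel cultures.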

[6] = read-out: Vascular cell adhesion molecule 1 (VCAM1), VCAM1 (gene 7412); assay: BSK_IMphg_VCAM1: BioMAP Diversity Plus: IMphg Assay for Vascular cell adhesion molecule 1 (VCAM1) Biomarker Activity (AID 2284286); conditions: primary human endothelial cells with macrophages
Method in brief: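 Human venular endothelial cells co-cultured with macrophages; VCAM-1 quantified by ELISA 24 h after dosing, fitted in the positive direction against DMSO. Cytotoxicity was checked in parallel cultures by SRB total-protein staining (0.1% SRB after 10% TCA fixation, 560 nm).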

[7] = read-out: Intercellular Adhesion Molecule 1 (ICAM1), ICAM1 (gene 3383); assay: BSK_hDFCGF_ICAM1: BioMAP Diversity Plus: hDFCGF Assay for Intercellular Adhesion Molecule 1 (ICAM1) Biomarker Activity (AID 2284287); conditions: primary human foreskin fibroblasts
Method in brief: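 Primary human foreskin fibroblasts (hDFCGF system) dosed with chemical; ICAM-1 quantified by ELISA at 24 h relative to DMSO. Parallel SRB total-protein staining to assess overt cytotoxicity.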

[8] = read-out: CD40, CD40 (gene 958); assay: BSK_IMphg_CD40: BioMAP Diversity Plus: IMphg Assay for CD40 Biomarker Activity (AID 2284288); conditions: primary human endothelial cells with macrophages
Method in brief: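 Venular endothelial cells co-cultured with macrophages (human primary), CD40 measured by ELISA 24 h after dosing. Positive-direction fit vs DMSO baseline; cytotoxicity tracked by SRB total-protein staining in parallel cultures.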

[9] = read-out: TIMP metallopeptidase inhibitor 2 (TIMP2), TIMP2 (gene 7077); assay: BSK_hDFCGF_TIMP2: BioMAP Diversity Plus: hDFCGF Assay for TIMP metallopeptidase inhibitor 2 (TIMP2) Biomarker Activity (AID 2284289); conditions: primary human foreskin fibroblasts
Method in brief: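 Primary human foreskin fibroblasts in the hDFCGF system, dosed for 24 h; TIMP-2 level measured by ELISA, fitted in the positive direction against DMSO; cytotoxicity checked in parallel by sulforhodamine B total protein staining.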

[10] = read-out: Interleukin-1 alpha (IL1a), IL1A (gene 3552); assay: BSK_IMphg_IL1a: BioMAP Diversity Plus: IMphg Assay for Interleukin-1 alpha (IL1a) Biomarker Activity (AID 2284290); conditions: primary human endothelial cells with macrophages
Method in brief: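 Human venular endothelial cells co-cultured with macrophages, IMphg system. IL-1α is measured by ELISA 24 h after dosing and fitted in the positive direction against DMSO. Cytotoxicity is assessed by SRB staining of parallel cultures.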

[11] = read-out: E-selectin (Homo sapiens) (UniProt P16581); assay: BSK_IMphg_ESelectin: BioMAP Diversity Plus: IMphg Assay for Eselectin Biomarker Activity (AID 2284291); conditions: primary human endothelial cells with macrophages
Method in brief: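 Human venular endothelial cell–macrophage co-culture, E-selectin measured by ELISA 24 h after chemical dosing. Signal fitted in the positive direction against DMSO as negative control and baseline.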

[12] = BSK_IMphg_SRB: Viability Assessment in the BioMAP Diversity Plus: IMphg Assay (AID 2284292); conditions: primary human endothelial cells with macrophages;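 further: measured one day after compound addition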
Method in brief: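 Human venular endothelial cells with macrophages, 24 h after chemical dosing; total protein by 0.1% SRB staining after 10% TCA fixation, read at 560 nm. Positive-direction fitting versus DMSO baseline.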

[13] = read-out: Macrophage colony-stimulating factor (MCSF), CSF1 (gene 1435); assay: BSK_IMphg_MCSF: BioMAP Diversity Plus: IMphg Assay for Macrophage colony-stimulating factor (MCSF) Biomarker Activity (AID 2284293); conditions: primary human endothelial cells with macrophages
Method in brief: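 Co-culture of human venular endothelial cells and macrophages, 24 hours of chemical exposure. M-CSF quantified by ELISA, with parallel SRB total-protein staining for cytotoxicity; activity fitted relative to DMSO.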

[14] = read-out: Interleukin-10 (IL10), IL10 (gene 3586); assay: BSK_IMphg_IL10: BioMAP Diversity Plus: IMphg Assay for Interleukin-10 (IL10) Biomarker Activity (AID 2284294); conditions: primary human endothelial cells with macrophages
Method in brief: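 Human venular endothelial cells cocultured with macrophages, dosed 24 h; IL-10 measured by ELISA, activity relative to DMSO. Cytotoxicity assessed in parallel cultures by sulforhodamine B total-protein staining.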

[15] = BSK_IMphg_SRB.Mphg: Macrophage Viability Assessment in the BioMAP Diversity Plus: IMphg Assay (AID 2284295); conditions: primary human endothelial cells with macrophages
Method in brief: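 Venular endothelial cells co-cultured with macrophages, read 24 h after dosing. Total protein measured by 0.1% SRB staining after 10% TCA fixation, absorbance at 560 nm. Fitted in positive direction against DMSO baseline.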

[16] = read-out: Thrombomodulin, THBD (gene 7056); assay: BSK_LPS_Thrombomodulin: BioMAP Diversity Plus: LPS Assay for Thrombomodulin Biomarker Activity (AID 2284296); conditions: primary human HUVEC with PBMC
Method in brief: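 Human umbilical vein endothelial cells co-cultured with PBMC and stimulated with LPS; cell-surface thrombomodulin measured by ELISA 24 hours after compound. Gain or loss versus DMSO; cytotoxicity checked by SRB staining in parallel cultures.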

[17] = IUF_NPC2c_oligodendrocyte_migration_120hr: Leibniz Research Institute for Environmental Medicine (IUF) 120-hour Neural Progenitor Cell Migration Assay for Oligodendrocyte Migration (NPC2c) (AID 2284297);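 further: O4-positive oligodendrocyte migration distance divided by radial glia migration distance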
Method in brief: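 Human fetal neural progenitor spheres (0.3 mm) are plated on poly-D-lysine/laminin in N2 differentiation medium and exposed for 120 h, with half-medium renewal at day 3. Oligodendrocyte (O4+) migration distance comes from ICC imaging, normalised to radial glia migration.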

[18] = IUF_NPC2a_radial_glia_migration_120hr: Leibniz Research Institute for Environmental Medicine (IUF) 120-hour Neural Progenitor Cell Migration Assay for Radial Glia Migration (NPC2a) (AID 2284298)
Method in brief: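 Human fetal-cortex neural progenitor spheres (0.3 mm) plated on poly-D-lysine/laminin in N2 differentiation medium, exposed 120 h at 37C with half-medium renewal at day 3. Radial glia migration distance (um) measured from Hoechst-stained nuclei images; DMSO baseline.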

[19] = IUF_NPC2a_radial_glia_migration_72hr: Leibniz Research Institute for Environmental Medicine (IUF) 72-hour Neural Progenitor Cell Migration Assay for Radial Glia Migration (NPC2a) (AID 2284299)
Method in brief: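 Migration out of plated human neural progenitor spheres is scored at 72 h as the distance in um from the sphere core edge to the edge of the migration area. Values are the mean of four manual measurements per well, normalised to DMSO.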

[20] = IUF_NPC2b_neuronal_migration_120hr: Leibniz Research Institute for Environmental Medicine (IUF) 120-hour Neural Progenitor Cell Migration Assay for Neuron Migration (NPC2b) (AID 2284300)
Method in brief: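 0.3 mm hNPC spheres on poly-D-lysine/laminin in N2 differentiation medium exposed 120 h, half-medium refresh day 3; 7 concentrations, DMSO max 0.1%. Neuron (TUBB3) distance from sphere core by ICC imaging, normalised to radial glia migration.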

Measured: AC50

E-selectin (Homo sapiens), sequence (P16581 whole entry, looked up): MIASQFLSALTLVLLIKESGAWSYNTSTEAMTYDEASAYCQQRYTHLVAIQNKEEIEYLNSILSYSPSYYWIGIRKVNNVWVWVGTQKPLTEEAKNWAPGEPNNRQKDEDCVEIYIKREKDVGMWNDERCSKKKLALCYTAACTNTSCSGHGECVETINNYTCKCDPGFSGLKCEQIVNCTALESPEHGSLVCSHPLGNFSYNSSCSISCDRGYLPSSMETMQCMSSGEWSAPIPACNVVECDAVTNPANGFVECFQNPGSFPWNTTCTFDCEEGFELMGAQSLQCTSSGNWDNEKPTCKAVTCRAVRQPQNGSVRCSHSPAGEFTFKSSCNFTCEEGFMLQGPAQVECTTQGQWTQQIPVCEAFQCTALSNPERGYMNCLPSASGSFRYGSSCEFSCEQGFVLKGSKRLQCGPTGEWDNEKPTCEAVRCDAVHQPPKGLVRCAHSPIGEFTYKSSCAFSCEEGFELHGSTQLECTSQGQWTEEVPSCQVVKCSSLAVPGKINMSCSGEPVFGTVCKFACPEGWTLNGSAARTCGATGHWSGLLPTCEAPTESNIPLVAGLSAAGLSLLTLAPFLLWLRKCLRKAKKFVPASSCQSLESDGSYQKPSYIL

FC(F)(F)C(F)(F)C(F)(F)C(F)(F)C(F)(F)C(F)(F)CCS
inactive: [1] | [2] | [3] | [4] | [5] | [6] | [7] | [8] | [9] | [10] | [11] | [12] | [13] | [14] | [15] | [16]
active: [14] 2.49 µM | [15] 2.57 µM

O=C(O)C(F)(F)C(F)(F)C(F)(F)C(F)(F)C(F)(F)C(F)(F)C(F)(F)C(F)(F)C(F)(F)C(F)(F)C(F)(F)C(F)(F)F
inactive: [1] | [2] | [3] | [4] | [5] | [7] | [9] | [10] | [12] | [13] | [14] | [16]
active: [6] 15.2 µM and 19.4 µM | [7] 8.71 µM | [8] 13.3 µM and 16.4 µM

O=C(O)C=C(C(F)(F)F)C(F)(F)F
active: [3] 10.8 µM | [5] 2.31 µM | [6] 30 µM | [14] 12.8 µM and 11.3 µM | [16] 1.97 µM
inactive: [1] | [2] | [3] | [4] | [5] | [6] | [7] | [8] | [9] | [10] | [12] | [13] | [15] | [16]

C=CC(=O)OCC(F)(F)C(F)(F)C(F)(F)C(F)(F)C(F)(F)C(F)(F)C(F)(F)F
inactive: [1] | [2] | [3] | [4] | [5] | [6] | [7] | [8] | [9] | [10] | [12] | [13] | [14] | [15] | [16]
active: [8] 6.54 µM

N=C(N)C(F)(F)C(F)(F)C(F)(F)C(F)(F)C(F)(F)C(F)(F)C(F)(F)F
inactive: [1] | [2] | [3] | [4] | [5] | [6] | [7] | [8] | [9] | [10] | [12] | [13] | [14] | [16]
active: [5] 43.8 µM | [6] 41.4 µM | [7] 30 µM | [9] 30 µM | [16] 48.7 µM

FC(F)(I)C(F)(F)C(F)(F)C(F)(F)I
active: [1] 45.3 µM and 47.3 µM and 46.8 µM | [2] 47 µM and 47.5 µM and 43.1 µM | [3] 56.5 µM and 55.2 µM | [4] 45.7 µM and 49.4 µM | [5] 52.1 µM and 46.6 µM and 47 µM | [6] 54 µM | [7] 49.8 µM and 46 µM and 53.4 µM | [9] 46 µM | [13] 30 µM and 19.6 µM | [14] 30 µM | [16] 45.8 µM
inactive: [3] | [4] | [6] | [8] | [9] | [10] | [12] | [13] | [14] | [16]

FC(F)(F)C(F)(F)C(F)(F)C(F)(F)C(F)(F)C(F)(F)C(F)(F)C(F)(F)F
not listed: [11] | [15] | [17] | [18] | [19] | [20]
inactive: all other assays above

FC1CC(F)(F)C(F)(F)C1(F)F (centres undefined)
not listed: [11] | [15] | [17] | [18] | [19] | [20]
inactive: all other assays above

C=C(C)C(=O)OCCC(F)(F)C(F)(F)C(F)(F)C(F)(F)C(F)(C(F)(F)F)C(F)(F)F
not listed: [11] | [15] | [17] | [18] | [19] | [20]
inactive: all other assays above

FC(F)(F)C(F)(F)C(F)(F)N(C(F)(F)C(F)(F)C(F)(F)F)C(F)(F)C(F)(F)C(F)(F)F
not listed: [11] | [17] | [18] | [19] | [20]
inactive: all other assays above

FC(F)(F)C(F)(F)C(F)(F)C(F)(F)C(F)(F)CCI
not listed: [11] | [15] | [17] | [18] | [19] | [20]
inactive: all other assays above

O=C(O)C(F)(F)C(F)(F)OC(F)(F)F
not listed: [11] | [15] | [17] | [18] | [19] | [20]
inactive: all other assays above

C=CC(F)(F)C(F)(F)C(F)(F)C(F)(F)C(F)(F)C(F)(F)C(F)(F)C(F)(F)C=C
not listed: [11] | [15] | [17] | [18] | [19] | [20]
inactive: all other assays above

O=S(=O)(OCC(F)F)C(F)(F)F
not listed: [11] | [15] | [17] | [18] | [19] | [20]
inactive: all other assays above

NC(=O)C(F)(F)C(F)(F)C(F)(F)C(F)(F)F
not listed: [11] | [15] | [17] | [18] | [19] | [20]
inactive: all other assays above

CC(CCl)OP(=O)(OC(C)CCl)OC(C)CCl (centres undefined)
inactive: [17] | [18] | [19] | [20]
